BCLXL inh: Bcl-xL (human) inhibition; Q07817; GST-Bcl-xL / FITC-Bim BH3 peptide fluorescence polarization; inhibition, % at 10.9 µM; actives 0.7% (n = 320,000); AID 2129;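 active = inhibition above the mean of all tested compounds plus 3 SD, cutoff set per campaign, cut at about 30% in these data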;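 note: 0% = DMSO wells and 100% = unlabeled Bim-BH3 peptide competitor; inhibitors lower millipolarization by displacing the labeled peptide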
EBV gp42 inh: EBV gp42 inhibition; Q1HVG2; Fluorescence polarization binding assay, mP read-out; inhibition, % (tested at 21.74 µM); actives 0.42% (n = 220,000); AID 1085; in the data active = inhibition above about 50%
eLon inh: inhibitors of E. coli Lon protease; P0A9M0; purified E. coli Lon protease, fluorescence polarization; inhibition, % at 7.94 µM; actives 0.42% (n = 360,000); in the data active = inhibition above about 13%, passing the limit was not always enough;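 note: 0% = enzyme with probe and DMSO and 100% = no enzyme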
MEX-5 binding: C. elegans MEX-5 TCR-2 RNA binding activity; Q9XUB2; MEX-5/FITC-TCR2 RNA binding, fluorescence polarization; hits give low values; activity score (negative = inhibition of binding), % at 10 µM; actives 0.38% (n = 300,000); AID 1832;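 active = inhibition past about -25% in most replicates, and total fluorescence under double the plate's negative control median, limit read from the data; inconclusive = replicates evenly split on the limit, or fluorescence at least double controls; inactive = too little inhibition in most replicates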;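 note: 0% = DMSO and -100% = 5 µM competing unlabeled TCR2 RNA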
MCL1 BIM primary: inhibitors of human MCL1 binding to BIM-BH3 peptide; Q07820; GST-MCL1 / FITC-Bim-BH3 fluorescence polarization; inhibition, % at 10.9 µM; actives 0.68% (n = 320,000);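 active = inhibition above the mean inhibition of all tested compounds plus 3 SD, set per campaign, cut at about 40% in these data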;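 note: 0% = DMSO wells and 100% = unlabeled Bim-BH3 peptide control; higher means more loss of mP so more displacement of Bim peptide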
GLD-1 TGE inh: GLD-1-TGE RNA interaction inhibition (C. elegans); purified GLD-1 + fluorescein TGE RNA, fluorescence polarization; inhibition, % at 5.96 µM; Q17339; actives 0.44% (n = 320,000);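 active = percent inhibition above a per-plate cutoff, the plate mean of test compounds plus 3 SD, cut at about 30% in these data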;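 note: 0% = DMSO wells with GLD-1 and probe and 100% = wells lacking GLD-1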
Target sequence (Q17339 whole entry, looked up): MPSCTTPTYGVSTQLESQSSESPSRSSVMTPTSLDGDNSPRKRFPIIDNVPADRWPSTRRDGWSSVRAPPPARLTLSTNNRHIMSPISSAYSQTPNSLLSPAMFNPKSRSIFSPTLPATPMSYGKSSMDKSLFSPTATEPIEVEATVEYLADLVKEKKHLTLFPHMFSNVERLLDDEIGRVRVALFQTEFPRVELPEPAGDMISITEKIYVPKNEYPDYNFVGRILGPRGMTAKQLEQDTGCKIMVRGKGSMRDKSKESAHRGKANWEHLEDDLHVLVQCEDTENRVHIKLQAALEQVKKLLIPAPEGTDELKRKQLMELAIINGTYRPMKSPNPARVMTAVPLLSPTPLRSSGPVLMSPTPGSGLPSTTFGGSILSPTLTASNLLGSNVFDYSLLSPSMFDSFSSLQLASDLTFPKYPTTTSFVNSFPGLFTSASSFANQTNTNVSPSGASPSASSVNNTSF
Bcl-xL conf: Bcl-xL (human) inhibition, MCL1 counter-screen confirmation; inhibition, % at 10.9 µM; GST-Bcl-xL / FITC-Bim BH3 peptide FP binding; AID 2166; shares compounds with MCL1 BIM primary; actives 54% (n = 1,700);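 active = inhibition above a cutoff equal to the mean inhibition of all tested compounds plus 3 SD, cut at about 30% in these data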;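 note: 0% = DMSO wells and 100% = unlabeled Bim BH3 control peptide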
MCL1 BIM confirm: confirmation of human MCL1 and BIM-BH3 interaction inhibitors. actives 61% (n = 1,700). shares compounds with MCL1 BIM primary. inhibition, % at 10.9 µM. AID 2168. GST-MCL1 / FITC-Bim-BH3 fluorescence polarization;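 active = inhibition above the average of all tested compounds plus 3 SD, cut at about 40% in these data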;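 note: 0% = DMSO wells and 100% = unlabeled Bim-BH3 control peptide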
* hit, by the source's call; u = inconclusive; x = not tested or not shown; + = active, no number. The list is not random: actives were taken first. Their share in the collection is about 1.5%.

SMILES	BCLXL inh	EBV gp42 inh	eLon inh	MEX-5 binding	MCL1 BIM primary	GLD-1 TGE inh	Bcl-xL conf	MCL1 BIM confirm
CCCCn1c(N)c(N(CCOC)C(=O)CC2CCCCC2)c(=O)[nH]c1=O	x	x	6.6	x	x	x	x	x
C=CCOc1c(Br)cc(C2C3=C(CCCC3=O)N(C)C3=C2C(=O)CCC3)cc1OCC	22.5	6.4	-12.5	0.4	43.0*	10.5	7.0	22.9
Cc1cc(Cl)ccc1Nc1ncccc1C(N)=O	2.7	6.0	-8.2	-1.4	-1.9	0.7	x	x
Nc1nc(SCCO)[nH]c(=O)c1NC(=O)c1ccco1	4.6	x	20.5	x	5.0	3.7	x	x
C=CCSC1=N/C(=C\C=C\c2ccco2)C(=O)S1	12.9	-14.5	-8.0	-0.1	47.1*	0.2	2.5	26.7
COc1cc2c(=O)n(CCC(=O)NCC3CCCO3)c(=O)n(CC(=O)Nc3ccc(F)cc3)c2cc1OC (configuration not stated)	-4.6	x	4.6	-0.3	-9.6	-2.8	x	x
Cc1cccc(-n2c(O)c(C=Nc3cccc(O)c3)c3ccccc3c2=O)n1	6.4	-0.8	-5.1	-0.6	4.9	4.7	x	x
COc1ccc(-c2cc(C(F)(F)F)c3c(N)c(C(=O)NCCSC)sc3n2)cc1	79.8*	x	-11.6	u	78.5*	58.0*	80.6*	85.0*
Cc1cc(=O)c2c([nH]1)c(C)cc1[nH]c(C)c(C)c12	100.7*	x	-111.6	x	99.9*	67.9*	26.9	26.8
O=C(CN1CCSC1=O)N1CCN(S(=O)(=O)c2ccccc2)CC1	5.8	x	1.3	x	54.7*	2.9	5.4	10.6
CC(=O)OCC1=C(C(=O)O)N2C(=O)C(NC(=O)CCn3nc(C(F)(F)F)c(Br)c3C3CC3)C2SC1 (configuration not stated)	9.2	-6.4	-0.9	-3.7	65.1*	-0.9	23.7	96.4*
O=C(O)c1cc(-c2ccc(/C=C3\NC(=O)N(c4ccc(Cl)cc4)C3=O)o2)ccc1Cl	28.9	11.3	-12.8	u	72.1*	4.3	31.5*	54.8*
O=C(O)CCCCC1CCSS1 (configuration not stated)	21.3	101.8*	-7.2	u	102.2*	3.0	23.6	104.3*
NC1=NC(=O)/C(=C/c2ccc(-c3ccc(S(N)(=O)=O)cc3)o2)S1	23.9	x	-31.6	-40.1*	50.0*	5.3	40.7*	39.1
O=[N+]([O-])c1ccc2[nH]c(O)c(N=NC(=S)Nc3cccnc3)c2c1	18.3	59.4*	-7.1	2.6	42.1*	-1.9	32.4*	33.4
COc1ccc(OC)c(NC(=O)COC(=O)c2cc3c(s2)CCC3)c1	6.1	15.5	-1.3	1.4	56.6*	7.8	11.1	43.4*
Cc1ncc([N+](=O)[O-])n1CC(=O)Nc1ccc(F)c(Cl)c1	2.1	x	-5.5	2.4	11.3	-6.7	x	x
Cc1ccc(-n2c(C)nc3c(cnn3-c3ccc(F)cc3)c2=O)cc1C	-5.5	-12.9	0.5	0.3	-0.3	4.1	x	x
COc1ccccc1C(CC(=O)Nc1ccc(C)c(C)c1)c1ccc(OC(C)C)cc1 (configuration not stated)	5.7	-7.3	-10.4	2.0	-0.3	11.5	x	x
CC(C)n1c(SCC(=O)Nc2nncs2)nnc1-c1ccco1	11.6	x	x	0.0	40.6*	3.7	13.7	45.3*
CCN(CC)c1nc(C)c2c(c1C#N)CC(C)(C)OC2	7.9	-13.9	0.3	0.6	3.7	-1.7	x	x
COC(=O)c1ccc(C(=O)Nc2ccc(N)cc2N)cc1	76.3*	-17.9	-334.1	2.5	76.5*	-81.0	21.4	23.7
C=CCN1C(=O)C2(OCCO2)c2cc(C)ccc21	19.1	x	2.4	1.2	40.0*	7.8	4.0	1.1
CCOC(=O)c1cc2c(=O)n3ccccc3nc2n(Cc2ccco2)c1=NC(=O)c1ccc(OC)cc1	26.9	-21.4	-14.7	-6.0	41.2*	9.8	10.8	-2.0
